# Reference: PMC10668032, “Altered binding affinity of SIX1-Q177R correlates with enhanced WNT5A and WNT pathway effector expression in Wilms tumor”
# In all, about 33,000 sequences were measured (“e-score”: median about -0.053, highest 2% from about 0.38 on). This is one part of a sample in which the highest values are shown more often than they occur.
# Target: T1, SIX1 homeodomain (reference allele) (human, UniProt Q15475 108-198)
# T1 sequence: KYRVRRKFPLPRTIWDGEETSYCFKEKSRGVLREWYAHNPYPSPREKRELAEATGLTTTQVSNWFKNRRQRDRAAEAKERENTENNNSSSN
# Test: universal protein binding microarray; Universal all-10-mer PBM (8x60K, AMADID 030236), 300 nM GST-tagged protein, Alexa Fluor 488 anti-GST; buffer, salt, pH and temperature not stated (as in Berger); high values mean tight binding
# Conditions: protein: ivt; tags: N-terminal GST; dsDNA, one strand shown
# Summary of the method: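 After in vitro transcription/translation, GST-tagged homeodomains were quantified against a recombinant GST standard curve by anti-GST western blot. They were then placed in duplicate at 300 nM final concentration on universal 'all 10-mer' protein binding microarrays of 8×60K format.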
row,Sequence,binding signal [E-score]
1,AATATCAA,0.225 ± 0.165
2,CAGGTATC,0.4642 ± 0.00145
3,ATGACACC,0.4711 ± 0.00199
4,ATCTCTTG,0.224 ± 0.039
5,ACGATCGT,0.154 ± 0.0131
6,AGTATCGA,0.418 ± 0.0178
7,ATTTGATA,0.397 ± 0.0881
8,CCGGGATA,0.305 ± 0.0131
9,GAATACCC,0.368 ± 0.0333
10,ACAATACG,0.25 ± 0.0363
11,GGGATATA,0.433 ± 0.0145
12,GATCTTCC,0.2463 ± 0.00105
13,AGTATCCG,0.396 ± 0.0105
14,CAGATTAC,0.187 ± 0.0577
15,CAATGACA,0.198 ± 0.0712
16,CCGCATTA,0.157 ± 0.0248
17,GATCGTTA,0.198 ± 0.00351
18,ATAATACA,0.302 ± 0.0417
19,CGGATCGA,0.34 ± 0.0821
20,ATCTGATG,0.156 ± 0.0564
21,GGGTTAGA,0.16 ± 0.0278
22,CGCTGATC,0.279 ± 0.0361

row,Sequence,binding signal [E-score]
1,AGAGATAT,0.335 ± 0.0776
2,TGAAACCA,0.163 ± 0.0347
3,CTATCCTA,0.198 ± 0.0137
4,ATCGAGAC,0.217 ± 0.013
5,CCGGATTC,0.249 ± 0.0385
6,CCGTATGA,0.217 ± 0.0235
7,ACAGATCG,0.2347 ± 0.00197
8,TATACGAA,0.164 ± 0.00791
9,GATATTAA,0.31 ± 0.0894
10,GGGGTAGA,0.158 ± 0.0407
11,ACGTGATC,0.302 ± 0.0538
12,AGGTGAGA,0.159 ± 0.0138
13,ATCTCATG,0.197 ± 0.0118
14,ATACTTGC,0.215 ± 0.0473
15,CATATCCG,0.426 ± 0.0135
16,AATCGGGG,0.181 ± 0.117
17,TACTGCAA,0.163 ± 0.0382
18,ATCACTTG,0.29 ± 0.0319
19,AGTCGATA,0.257 ± 0.0323
20,ACATCGCA,0.152 ± 0.012
21,ACTATATA,0.247 ± 0.0141
22,ATACGAGG,0.232 ± 0.0433

row,Sequence,binding signal [E-score]
1,GATACGGC,0.4543 ± 0.00163
2,CCATGATC,0.293 ± 0.0102
3,CGGTGATC,0.351 ± 0.0309
4,TACAGATA,0.267 ± 0.0119
5,GCTGATAC,0.459 ± 0.00926
6,CATTATAC,0.28 ± 0.0245
7,ATCGGGTA,0.337 ± 0.0486
8,AGATATTC,0.219 ± 0.06
9,ATCTTCGA,0.193 ± 0.0484
10,ATATCTTC,0.365 ± 0.0612
11,GATCCCAA,0.275 ± 0.0231
12,TATCAAAA,0.342 ± 0.1
13,ATGGATAC,0.447 ± 0.0217
14,GGATTCGA,0.212 ± 0.0426
15,ATACTGGG,0.225 ± 0.0379
16,GCATATAC,0.227 ± 0.0131
17,AGATCATG,0.295 ± 0.0208
18,CTTCGATA,0.342 ± 0.0398
19,GAACGATA,0.383 ± 0.0174
20,CGGATCTC,0.342 ± 0.0442
21,GGTTATCA,0.21 ± 0.00931
22,ATATATCA,0.4 ± 0.0452

row,Sequence,binding signal [E-score]
1,AACGGGTA,0.159 ± 0.0738
2,CCGCATCC,0.159 ± 0.0829
3,CCCTTCGG,0.2259 ± 0.00107
4,CATAAGAA,0.178 ± 0.0241
5,GTGATATA,0.419 ± 0.016
6,AGCCAGAT,0.176 ± 0.0223
7,CCATCTCG,0.166 ± 0.114
8,AGGGTGAT,0.366 ± 0.00952
9,ATCCGGGA,0.295 ± 0.0471
10,ACTGACAC,0.335 ± 0.01
11,GATCCTAC,0.32 ± 0.0262
12,AGTAGTAT,0.349 ± 0.0523
13,CGATAACC,0.2329 ± 0.00167
14,CCATCCCC,0.203 ± 0.0814
15,ATCATACA,0.306 ± 0.0152
16,GGATTACA,0.18 ± 0.0206
17,AAGATGAT,0.156 ± 0.09
18,TACTGACA,0.182 ± 0.0373
19,ATATCCGC,0.43 ± 0.0222
20,TATATATA,0.344 ± 0.0349
